Several values for one entry are separate records, joined by “and”; a condition that tells them apart may be missing. Identical values can stand only once. Records with an inconclusive call do not appear. Activity calls are given as the source filed them. Unless noted, the call rests on the fitted dose curve; in most records, active means well fitted curve in the direction sought with a large enough effect; inconclusive means small, poorly fitted or top-dose-only effect, or another doubt; inactive means no such curve, though single readings can be large; an effect the other way counts as inactive or inconclusive.
How the values were obtained:
[1] = AP1 Signaling Pathway (AID 357; active means well fitted curve in either direction with a large enough effect, not every such curve was filed as active;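 further: ME-180 reporter cells stimulated with EGF at its EC50 level; on the % scale 0 is the no-effect control and ±100 the full control effect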)
In short: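 Read-out was the 460nm/530nm emission ratio (excitation 405nm) after CCF4 loading for 2.5 hours at room temperature. Cells carried an AP-1-driven beta-lactamase reporter, were stimulated with EC50 EGF plus compound for 5 hours, and AC50 values came from titrations.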

[2] = molecular target: Cytochrome P450 1A2 (Homo sapiens) (UniProt P05177); test: p450-cyp1a2 (AID 410; calls by dose curve;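 further: -100% = full effect of reference inhibitor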)
In short: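 20nM CYP1A2, 100uM Luciferin-ME (=Km), 100mM KPO4; cpd 10 min RT; +NADPH regen, 60 min RT; stop/detect 20 min; luminescence. Normalized to furafylline 57 uM = full inhibition.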

[3] = NFAT Signaling Pathway (AID 444; active means well fitted curve in either direction with a large enough effect, not every such curve was filed as active;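 further: carbachol stimulus at about its EC50 of 1 µM final; on the % scale 0 is the no-effect control and ±100 the full control effect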); conditions: Jurkat NFAT-bla M1, carbachol, beta-lactamase ratio, 5 h
In short: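 Jurkat cells carrying an NFAT-driven β-lactamase reporter and co-transfected muscarinic M1 receptor were treated with compound plus carbachol (1 uM final, an EC50 level) for 5 h at 37 °C. CCF4 loading followed for 1 h at RT; 460/530 nm ratio gave %activity.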

[4] = molecular target: Glucocorticoid receptor (Homo sapiens) (UniProt P04150); test: GR-GFP Redistribution (AID 450;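 active means compounds whose dose series gives a full or clear partial fitted curve of increased nuclear translocation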; further: potency means the concentration at half of the fitted maximal effect); conditions: U2OS GR-GFP nuclear translocation, laser cytometry, 2 h
[5] = molecular target: Mitogen-activated protein kinase 10 (Mus musculus) (UniProt Q61831); test: JNK3 AlphaScreen Assay (AID 530; active means well fitted curve in either direction with a large enough effect, not every such curve was filed as active;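 further: kinase came from lysate of stimulated human HepG2 cells; signal reports phosphorylation of biotinylated GST-cJun 1-79 at Ser73 with 10 µM ATP; on the % scale 0 is the no-effect control and ±100 the full control effect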)
In short: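 Biotinylated GST-cJun(1-79) served as substrate for JNK3 in HepG2 lysates stimulated with IL-1beta and TNF-alpha. ATP was 10 uM final, pH 7.6. Ser73 phosphorylation was quantified by AlphaScreen (680 nm excitation).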

[6] = molecular target: Cytochrome P450 2D6 (Homo sapiens) (UniProt P10635); test: qHTS Assay for Inhibitors and Substrates of Cytochrome P450 2D6 (AID 891);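 further: luciferin methyl ether substrate demethylated by CYP2D6 with NADPH regeneration; on the % scale 0 is the no-effect control and ±100 the full control effect; nearly all actives have a fitted effect of over 60% in size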
In short: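 Luminescent read-out of luciferin formed by 5 nM human CYP2D6 demethylating 30 uM Luciferin-ME EGE (Km level) over 60 min at room temperature after NADPH regeneration addition. Data normalized to full inhibition by 1.43 uM quinidine.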

[7] = molecular target: Pyruvate kinase (Leishmania mexicana) (UniProt Q27686); test: qHTS Validation Assay for Inhibitors of Leishmania Mexicana Pyruvate Kinase (AID 945);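 further: 0% = DMSO only neutral control wells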
In short: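 An endpoint luciferase assay: 0.2 nM LmPYK E451W turns over 0.5 mM PEP with 0.1 mM ADP for 1 h at room temperature, pH 7.2, before PKLight addition. Values are normalized to DMSO-only wells.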

[8] = molecular target: Pyruvate kinase PKM (Homo sapiens) (UniProt P14618); test: qHTS Assay for Activators of Human Muscle Pyruvate Kinase (AID 954; active means well fitted curve in the direction sought with a large enough effect, not every such curve was filed as active;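 further: 0% = uninhibited enzyme and -100% = no enzyme or full thiadiazolimine inhibition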)
In short: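 Screening used highly purified human pyruvate kinase M2 under submaximal activity, with PEP at its Km and ADP below Km. After an hour at room temperature, ATP was read by luciferase luminescence.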

[9] = molecular target: Alpha-galactosidase (Coffea arabica) (UniProt Q42656); test: Counterscreen for Glucocerebrosidase Inhibitors: qHTS Assay for Coffee Bean alpha-Galactosidase at pH 4.5 (AID 957);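 further: plate controls were enzyme alone for no effect and no enzyme for full effect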
In short: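 Fluorogenic read-out: 4-methylumbelliferone at Ex 365/Em 440 nm after NaOH/glycine stop (pH 10). Enzyme 2 nM, 4-MU-alpha-galactoside 80 uM, citrate buffer pH 4.5, 20 min RT; normalized to no-enzyme and enzyme controls.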

[10] = molecular target: Alpha-galactosidase A (Homo sapiens) (UniProt P06280); test: Counterscreen for Glucocerebrosidase Inhibitors: qHTS Assay for Human alpha-Galactosidase at pH 4.5 (AID 992); further: 0% is about no effect
In short: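 Each compound is preincubated briefly with 2 nM enzyme before substrate addition (80 uM); plates then sit 20 min at ambient temperature, are quenched with 1M NaOH/1M glycine, and read fluorometrically.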

[11] = molecular target: alpha-glucosidase (Oryza sativa, rice) (UniProt Q653V4); test: Counterscreen for Glucocerebrosidase Inhibitors: qHTS Assay for Rice alpha-Glucosidase at pH 5.0 (AID 997);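 further: 0% = full activity with enzyme and -100% = basal without enzyme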
In short: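 Endpoint fluorogenic assay at pH 5.0: compounds (0.7 nM to 77 uM) titrated against 4 nM rice enzyme and 400 uM 4-MU-alpha-glucoside for 20 min at room temperature; NaOH/glycine stop, read ex 365/em 440 nm, Hill-fitted AC50.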

[12] = molecular target: Alpha-galactosidase (Coffea arabica) (UniProt Q42656); test: Counterscreen for Glucocerebrosidase Inhibitors: qHTS Assay for Coffee Bean alpha-Galactosidase at pH 5.9 (AID 998);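 further: plate controls were uninhibited enzyme for no effect and no-enzyme basal signal for full effect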
In short: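 In 50 mM citric acid pH 5.9 with 0.005% Tween-20, coffee bean enzyme hydrolyses 80 uM 4-MU alpha-D-galactopyranoside over 20 min at RT. Activity is normalized to controls; AC50 comes from Hill-modelled concentration-response data.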

[13] = qHTS Assay for Lipid Storage Modulators (AID 1519; calls by dose curve); conditions: Drosophila S3 cells, BODIPY lipid droplet/cell ratio, laser cytometry, cells loaded with oleic acid
In short: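 Cells seeded at 5,000 per well were treated with compounds over a concentration series and loaded with oleic acid (400 uM, as added). Lipid droplet fluorescence (488 nm excitation, 500-530 nm channel) was read by laser-scanning cytometry and normalized to 20 uM Triacsin C.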

[14] = molecular target: Ubiquitin carboxyl-terminal hydrolase 1 (Homo sapiens) (UniProt O94782); test: Inhibitors of USP1/UAF1: Pilot qHTS (AID 504865);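 further: rhodamine fluorescence freed from ubiquitin-rhodamine substrate followed over time; top concentration of the series differs between compounds; on the % scale 0 is the no-effect control and ±100 the full control effect; nearly all actives have a fitted effect of over 35% in size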
In short: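 1nM USP1/UAF1 + cpd, 15 min RT; start w/ Ub-Rho 150nM final; kinetic FL 480/540 nm, 6 reads q60 s. Buffer 50mM HEPES pH 7.8, 0.5mM EDTA, 1mM TCEP, 0.01% Tween-20, 0.1 mg/ml BSA.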

[15] = molecular target: DNA dC->dU-editing enzyme APOBEC-3G (Homo sapiens) (UniProt Q9HC16); test: qHTS for inhibitors of Vif-A3G interactions: Validation (AID 588379); further: 0% is about no effect
In short: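 Yellow fluorescence (Ex 488, Em 500-530) of Vif-coexpressing HeLa A3G-eYFP cells, scanned by Acumen cytometer, reports blocked A3G degradation. Cells plated at 700/well overnight at 37 deg C before compound addition, then a further overnight compound incubation at 37 deg C.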

[16] = tested on: Zika virus NS2B-NS3 protease; test: Primary screen GU AMC qHTS for Zika virus inhibitors (AID 1347154);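 further: 0% = no-inhibitor control and -100% = no-enzyme control; nearly all actives have a fitted effect of over 70% in size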
In short: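 Unlinked Zika NS2B hydrophilic domain/NS3 protease domain noncovalent complex (25 nM final) in 10 mM Tris-HCl pH 8.0, 0.01% Tween 20, with AMC peptide substrate. Fluorescence (ex 340, em 450 nm) change over 15 min, room temperature; percent inhibition fitted to 4-parameter Hill equation.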

[17] = Primary qHTS for small molecule stabilizers of the endoplasmic reticulum resident proteome: Secreted ER Calcium Modulated Protein (SERCaMP) assay (AID 1508630); further: on the % scale 0 is the no-effect control and ±100 the full control effect
In short: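 The SH-SY5Y reporter protocol was run at 3 concentrations up to 38.3 uM (primary) or 11 concentrations (follow-up): 16 h compound, 100 nM thapsigargin for 4 h, then extracellular luciferase luminescence.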

[18] = molecular target: Glucocorticoid receptor (Homo sapiens) (UniProt P04150); test: GR-EFC Redistribution (AID 451; calls by dose curve; further: potency means the concentration at half of the fitted maximal effect); conditions: CHO-K1 GR-EFC translocation, beta-gal luminescence, 2 h
In short: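 CHO-K1 cells stably expressing nuclear-localized β-gal enzyme acceptor and GR fused C-terminally to the enzyme donor fragment; ligand-driven nuclear translocation restores β-gal by complementation. Compounds titrated up to 46 uM final, 2 h at 37 °C; luminescence read.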

[19] = molecular target: Cytochrome P450 2C19 (Homo sapiens) (UniProt P33261); test: qHTS Assay for Inhibitors and Substrates of Cytochrome P450 2C19 (AID 899); further: on the % scale 0 is the no-effect control and ±100 the full control effect; nearly all actives have a fitted effect of over 60% in size
In short: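 In 50mM KPO4, the reaction held 5nM enzyme and KM-level (10uM) Luciferin-H EGE; it ran 60 min at 37C after NADPH regeneration and a 10 min compound preincubation. Luminescence values were scaled to 57uM ketoconazole as complete inhibition.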

[20] = molecular target: 3',5'-cyclic-AMP phosphodiesterase 4B (Homo sapiens) (UniProt Q07343); test: qHTS Assay for Inhibitors of PDE-IV (AID 607; active means well fitted activation curve with a large enough effect in the main read-out, with a control signal flat, not every such curve was filed as active; further: % of control where 0% means no effect)
In short: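 Live HEK293 cells with a modified cyclic nucleotide-gated (CNG) channel report intracellular cAMP via membrane-potential dye fluorescence (ex 535/em 590 nm). Endogenous PDE-IV was targeted. Compounds were tested at up to 22.9 uM final; RO 20-1724 100 uM served as control.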

[21] = measured here: cell count channel max response
[22] = measured here: lipid channel max response

Chain of Cytochrome P450 1A2 (Homo sapiens) (P05177 whole entry, looked up): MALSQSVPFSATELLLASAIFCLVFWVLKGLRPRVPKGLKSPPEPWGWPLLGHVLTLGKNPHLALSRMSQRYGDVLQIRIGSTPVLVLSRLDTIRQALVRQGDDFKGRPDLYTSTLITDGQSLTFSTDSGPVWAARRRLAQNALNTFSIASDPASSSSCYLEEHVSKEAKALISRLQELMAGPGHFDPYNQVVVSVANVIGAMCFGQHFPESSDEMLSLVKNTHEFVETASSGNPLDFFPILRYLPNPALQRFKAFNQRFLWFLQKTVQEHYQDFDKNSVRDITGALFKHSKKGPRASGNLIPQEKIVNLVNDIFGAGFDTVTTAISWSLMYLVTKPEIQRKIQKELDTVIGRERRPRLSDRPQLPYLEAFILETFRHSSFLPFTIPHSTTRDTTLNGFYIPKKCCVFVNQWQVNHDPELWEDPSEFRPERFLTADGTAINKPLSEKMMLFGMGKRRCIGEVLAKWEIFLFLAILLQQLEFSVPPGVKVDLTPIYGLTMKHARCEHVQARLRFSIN
Chain of Ubiquitin carboxyl-terminal hydrolase 1 (Homo sapiens) (O94782 whole entry, looked up): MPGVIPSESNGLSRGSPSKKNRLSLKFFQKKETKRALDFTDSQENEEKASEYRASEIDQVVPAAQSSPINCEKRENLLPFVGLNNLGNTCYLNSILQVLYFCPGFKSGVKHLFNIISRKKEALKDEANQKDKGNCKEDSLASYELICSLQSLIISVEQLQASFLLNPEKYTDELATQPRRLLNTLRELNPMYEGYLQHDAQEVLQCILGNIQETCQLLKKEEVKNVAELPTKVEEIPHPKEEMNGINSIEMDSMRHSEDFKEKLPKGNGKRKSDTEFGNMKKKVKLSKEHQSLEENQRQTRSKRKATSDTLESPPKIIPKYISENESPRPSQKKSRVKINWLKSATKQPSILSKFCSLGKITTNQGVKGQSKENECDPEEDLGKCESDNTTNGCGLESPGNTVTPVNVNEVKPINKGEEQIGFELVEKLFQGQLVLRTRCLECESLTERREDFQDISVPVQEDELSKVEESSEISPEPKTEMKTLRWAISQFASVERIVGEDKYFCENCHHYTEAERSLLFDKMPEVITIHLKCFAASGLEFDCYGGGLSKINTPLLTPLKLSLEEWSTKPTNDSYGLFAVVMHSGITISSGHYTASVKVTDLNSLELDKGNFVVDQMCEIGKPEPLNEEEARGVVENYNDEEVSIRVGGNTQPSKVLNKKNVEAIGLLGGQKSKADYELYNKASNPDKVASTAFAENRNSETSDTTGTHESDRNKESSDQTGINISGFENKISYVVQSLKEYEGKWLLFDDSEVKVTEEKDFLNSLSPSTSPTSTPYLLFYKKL
Chain of DNA dC->dU-editing enzyme APOBEC-3G (Homo sapiens) (Q9HC16 whole entry, looked up): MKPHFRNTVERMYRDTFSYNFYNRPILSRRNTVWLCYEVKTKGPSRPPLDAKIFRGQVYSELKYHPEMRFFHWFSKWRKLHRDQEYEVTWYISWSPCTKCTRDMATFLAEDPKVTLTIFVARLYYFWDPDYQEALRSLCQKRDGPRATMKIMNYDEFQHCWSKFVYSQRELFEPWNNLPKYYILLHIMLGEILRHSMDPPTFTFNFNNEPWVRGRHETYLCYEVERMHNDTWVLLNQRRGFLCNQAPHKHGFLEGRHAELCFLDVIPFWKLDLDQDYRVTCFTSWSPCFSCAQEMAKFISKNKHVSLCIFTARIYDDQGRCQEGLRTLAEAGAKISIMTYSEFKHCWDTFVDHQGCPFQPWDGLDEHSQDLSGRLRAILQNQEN
Chain of Glucocorticoid receptor (Homo sapiens) (P04150 whole entry, looked up, the tested form may be a part): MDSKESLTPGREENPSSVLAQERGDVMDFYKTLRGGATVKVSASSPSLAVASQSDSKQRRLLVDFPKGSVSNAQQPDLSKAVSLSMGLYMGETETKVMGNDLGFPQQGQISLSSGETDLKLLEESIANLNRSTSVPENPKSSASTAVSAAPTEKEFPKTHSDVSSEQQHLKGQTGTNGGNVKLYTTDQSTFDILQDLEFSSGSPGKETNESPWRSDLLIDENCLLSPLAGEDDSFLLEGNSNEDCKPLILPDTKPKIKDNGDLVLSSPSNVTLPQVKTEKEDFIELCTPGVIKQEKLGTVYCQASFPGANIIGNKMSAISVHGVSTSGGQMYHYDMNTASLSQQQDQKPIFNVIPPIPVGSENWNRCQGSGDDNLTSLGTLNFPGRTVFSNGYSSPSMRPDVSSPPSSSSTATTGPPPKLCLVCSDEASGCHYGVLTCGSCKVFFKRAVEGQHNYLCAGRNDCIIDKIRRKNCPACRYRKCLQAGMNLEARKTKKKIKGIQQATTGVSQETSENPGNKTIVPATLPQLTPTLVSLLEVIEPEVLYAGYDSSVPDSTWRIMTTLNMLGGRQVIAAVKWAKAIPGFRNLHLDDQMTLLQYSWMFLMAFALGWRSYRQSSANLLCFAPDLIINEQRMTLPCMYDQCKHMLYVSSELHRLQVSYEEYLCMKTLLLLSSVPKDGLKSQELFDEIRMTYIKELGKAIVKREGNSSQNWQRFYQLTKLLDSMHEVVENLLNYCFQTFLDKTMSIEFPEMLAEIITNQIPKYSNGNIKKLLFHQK
Chain of Cytochrome P450 2D6 (Homo sapiens) (P10635 whole entry, looked up): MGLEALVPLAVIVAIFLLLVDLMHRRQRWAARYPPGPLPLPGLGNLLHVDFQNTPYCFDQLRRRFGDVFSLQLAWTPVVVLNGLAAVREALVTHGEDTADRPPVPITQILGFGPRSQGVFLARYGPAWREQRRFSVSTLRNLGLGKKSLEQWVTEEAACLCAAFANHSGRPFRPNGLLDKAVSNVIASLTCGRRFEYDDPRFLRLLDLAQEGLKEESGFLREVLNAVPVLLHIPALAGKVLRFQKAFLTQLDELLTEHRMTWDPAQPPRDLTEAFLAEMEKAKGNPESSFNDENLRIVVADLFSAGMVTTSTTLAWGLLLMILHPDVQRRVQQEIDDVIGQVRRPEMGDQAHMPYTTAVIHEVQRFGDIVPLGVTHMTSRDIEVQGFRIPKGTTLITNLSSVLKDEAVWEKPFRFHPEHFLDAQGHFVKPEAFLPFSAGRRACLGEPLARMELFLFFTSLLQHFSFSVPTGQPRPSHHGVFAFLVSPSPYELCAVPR
Chain of Alpha-galactosidase (Coffea arabica) (Q42656 whole entry, looked up): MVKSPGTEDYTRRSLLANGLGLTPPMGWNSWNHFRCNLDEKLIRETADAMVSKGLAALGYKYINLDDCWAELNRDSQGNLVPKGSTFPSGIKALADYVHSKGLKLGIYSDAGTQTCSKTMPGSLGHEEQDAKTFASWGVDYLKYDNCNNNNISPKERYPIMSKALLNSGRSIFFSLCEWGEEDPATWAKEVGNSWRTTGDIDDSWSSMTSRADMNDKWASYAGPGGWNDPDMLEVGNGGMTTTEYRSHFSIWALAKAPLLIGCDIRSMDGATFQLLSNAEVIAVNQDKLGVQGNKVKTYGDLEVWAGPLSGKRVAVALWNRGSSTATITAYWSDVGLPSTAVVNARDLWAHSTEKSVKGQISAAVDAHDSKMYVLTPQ
Chain of 3',5'-cyclic-AMP phosphodiesterase 4B (Homo sapiens) (Q07343 whole entry, looked up): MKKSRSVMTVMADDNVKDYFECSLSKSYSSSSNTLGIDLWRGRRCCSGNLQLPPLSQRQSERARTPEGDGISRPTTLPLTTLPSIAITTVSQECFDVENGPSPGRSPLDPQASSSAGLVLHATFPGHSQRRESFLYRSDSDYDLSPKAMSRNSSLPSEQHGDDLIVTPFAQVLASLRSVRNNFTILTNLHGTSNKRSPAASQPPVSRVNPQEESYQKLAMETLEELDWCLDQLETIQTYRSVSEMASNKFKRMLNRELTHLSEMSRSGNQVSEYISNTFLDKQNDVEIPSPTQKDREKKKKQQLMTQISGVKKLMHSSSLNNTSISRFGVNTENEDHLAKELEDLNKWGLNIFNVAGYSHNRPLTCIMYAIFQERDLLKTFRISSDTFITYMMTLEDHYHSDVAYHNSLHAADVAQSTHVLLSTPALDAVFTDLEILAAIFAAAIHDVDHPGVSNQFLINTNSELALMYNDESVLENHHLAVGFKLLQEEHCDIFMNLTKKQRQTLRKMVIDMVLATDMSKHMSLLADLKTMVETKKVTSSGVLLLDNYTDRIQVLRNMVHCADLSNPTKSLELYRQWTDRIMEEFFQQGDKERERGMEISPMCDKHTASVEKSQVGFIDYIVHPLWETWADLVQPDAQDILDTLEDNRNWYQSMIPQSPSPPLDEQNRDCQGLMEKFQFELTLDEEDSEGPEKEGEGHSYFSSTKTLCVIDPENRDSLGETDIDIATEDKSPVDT
Chain of Cytochrome P450 2C19 (Homo sapiens) (P33261 whole entry, looked up): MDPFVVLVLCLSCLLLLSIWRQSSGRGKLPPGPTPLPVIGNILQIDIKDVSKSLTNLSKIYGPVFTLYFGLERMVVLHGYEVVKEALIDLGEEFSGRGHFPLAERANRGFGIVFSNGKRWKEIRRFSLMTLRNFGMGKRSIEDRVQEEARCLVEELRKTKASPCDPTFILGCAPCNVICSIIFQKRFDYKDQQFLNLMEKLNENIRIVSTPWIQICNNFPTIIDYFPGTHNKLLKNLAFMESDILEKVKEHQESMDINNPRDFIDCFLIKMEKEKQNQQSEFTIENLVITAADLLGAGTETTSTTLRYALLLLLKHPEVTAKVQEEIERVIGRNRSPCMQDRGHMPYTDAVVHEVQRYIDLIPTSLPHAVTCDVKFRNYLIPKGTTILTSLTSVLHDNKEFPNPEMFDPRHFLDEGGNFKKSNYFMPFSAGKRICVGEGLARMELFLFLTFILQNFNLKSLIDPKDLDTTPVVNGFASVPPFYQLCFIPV
Chain of Alpha-galactosidase A (Homo sapiens) (P06280 whole entry, looked up): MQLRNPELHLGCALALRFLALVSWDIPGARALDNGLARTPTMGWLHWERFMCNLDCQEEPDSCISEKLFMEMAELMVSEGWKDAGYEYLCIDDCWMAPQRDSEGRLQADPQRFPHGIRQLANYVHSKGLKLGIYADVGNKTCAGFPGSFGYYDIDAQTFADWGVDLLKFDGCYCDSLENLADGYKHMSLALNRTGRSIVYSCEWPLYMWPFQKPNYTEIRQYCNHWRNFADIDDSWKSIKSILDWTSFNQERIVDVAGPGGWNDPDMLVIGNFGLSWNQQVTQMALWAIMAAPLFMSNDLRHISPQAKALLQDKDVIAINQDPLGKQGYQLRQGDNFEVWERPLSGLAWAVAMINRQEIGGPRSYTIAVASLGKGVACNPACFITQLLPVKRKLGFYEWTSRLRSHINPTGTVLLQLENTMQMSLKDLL

CC(C)(C)c1o[nH]c(=O)c1C[C@H](N)C(=O)O
inactive: outcome [1] | Potency [2] | activity change, negative = inhibition ([3]; at 38 µM (top of the series)) -2.55% | Potency [4] > 46 µM | outcome [5] | Potency [6] | outcome [7] | outcome [8] | outcome [9] | outcome [10] | outcome [11] | outcome [12] | activity change, negative = inhibition ([13]; at 57.5 µM (top of the series)) 1.88% | Potency [14] | Potency [15] | Potency [16] | Potency [17]
-7.95%: max response [13, 22]
-7.92%: max response [13, 21]

CCCCCCCCCCCCCCCC(=O)OC[C@H](COP(=O)([O-])OCC[N+](C)(C)C)OC(C)=O
inactive: activity change, negative = inhibition [16] 9.56% [at 6.83 µM] | activity change, negative = inhibition [17] -14.9% [at 3.88 µM]

O[C@@H]1CCCC[C@@H]1N1CCC(c2ccccc2)CC1
inactive: Potency [16] | Potency [17]

NC[C@@H](CC(=O)O)c1ccc(Cl)cc1
11.7%: max response [13, 21]
inactive: outcome [1] | Potency [2] | activity change, negative = inhibition ([3]; at 17.2 µM (top of the series)) -1.76% | activity change, negative = inhibition ([3]; at 38 µM (top of the series)) -6.39% | Potency [4] > 20.6 µM and > 46 µM | Potency [18] > 20.6 µM and > 46 µM | outcome [5] | Potency [6] | Potency [19] | activity change, negative = inhibition ([13]; at 25.7 µM (top of the series)) 0.101% | Potency [15] | Potency [16] | Potency [17]
10.6%: max response [13, 22]

N[C@]1(C(=O)O)CC[C@@H](C(=O)O)C1 (racemic)
inactive: Potency [16] | Potency [17]

NCCc1cccc(O)c1
inactive: Potency [16] | Potency [17]

O=C(O)Cc1cccnc1C(=O)O
-8.51%: max response [13, 21]
inactive: Potency [4] > 46 µM | Potency [18] > 46 µM | activity change, negative = inhibition ([13]; at 57.5 µM (top of the series)) 3.53% | Potency [14] | Potency [15] | Potency [16] | Potency [17]
-2.88%: max response [13, 22]

O=C(O)/C=C\CO
-9.77%: max response [13, 22]
-10.2%: max response [13, 21]
inactive: Potency [4] > 46 µM | Potency [18] > 46 µM | outcome [5] | Potency [20] | activity change, negative = inhibition ([13]; at 57.5 µM (top of the series)) 3.52% | Potency [14] | Potency [15] | Potency [16] | Potency [17]

CNCC/C=C\c1cccnc1
-3.17%: max response [13, 22]
inactive: Potency [2] | Potency [4] > 46 µM | Potency [18] > 46 µM | Potency [20] | activity change, negative = inhibition ([13]; at 57.5 µM (top of the series)) 4.36% | Potency [14] | Potency [15] | Potency [16] | Potency [17]
-7.59%: max response [13, 21]

CCCN1C[C@H](C)N([C@H](c2ccc(C(=O)N(CC)CC)cc2)c2cccc(OC)c2)C[C@H]1C
26.5%: max response [13, 21]
30.1%: max response [13, 22]
inactive: Potency [4] > 46 µM | Potency [18] > 46 µM | outcome [5] | activity change, negative = inhibition ([13]; at 57.5 µM (top of the series)) 9.16% | Potency [14] | Potency [15] | Potency [16] | Potency [17]

Reference: PubChem BioAssay (NCATS)
